For one compound, AC50 results are on record in PubChem BioAssay (EPA / NIEHS).

Records with an inconclusive call do not appear. Active and inactive are the calls of the source. The calls were made as follows: active = hit-call score of the fitted dose curve at least 0.9, where 1 is the maximum; inconclusive = response in the unintended direction; inactive = score below 0.9.

The target in the test is human Neurotensin Receptor (NTS), NTSR1 (gene 4923) (UniProt P30989). Description: NVS_GPCR_hNTS: NovaScreen (NVS) G Protein-Coupled Receptor Assay for human Neurotensin Receptor (NTS) (AID 2283279). The procedure, abridged: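 Compounds competed with a radiolabelled ligand for binding to CHO-derived human neurotensin receptor; bound signal counted after filtration, 1 h. Screened first at a single concentration of 25 uM in duplicate, then concentration series to 50 uM maximum for actives.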
Sequence of human Neurotensin Receptor (NTS), NTSR1 (gene 4923) (P30989 whole entry, looked up): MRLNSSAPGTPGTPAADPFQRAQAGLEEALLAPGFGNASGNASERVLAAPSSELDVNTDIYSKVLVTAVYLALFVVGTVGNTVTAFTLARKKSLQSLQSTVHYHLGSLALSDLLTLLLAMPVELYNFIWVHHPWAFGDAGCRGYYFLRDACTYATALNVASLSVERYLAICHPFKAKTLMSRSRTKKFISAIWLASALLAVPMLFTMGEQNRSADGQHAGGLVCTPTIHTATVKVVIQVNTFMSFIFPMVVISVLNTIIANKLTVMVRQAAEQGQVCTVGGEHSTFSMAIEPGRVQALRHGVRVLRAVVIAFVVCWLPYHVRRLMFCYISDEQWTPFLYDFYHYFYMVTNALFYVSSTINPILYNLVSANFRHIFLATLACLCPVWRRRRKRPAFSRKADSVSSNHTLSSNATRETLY

For `CCCCCCCCN(C)C`, the AC50 is 16.7 µM (active).

What is called AC50 is the midpoint of the concentration-response curve, whichever way the signal moves.
